Assay results as given in PubChem BioAssay (NCATS).
Results filed as inconclusive are left out. The source made the active and inactive calls. Calls come from the whole dose curve; as a rule, active = well fitted curve in the direction sought with a large enough effect; inconclusive = small, poorly fitted or top-dose-only effect, or another doubt; inactive = no such curve, though single readings can be large; an effect the other way counts as inactive or inconclusive.

Tests used:
[1] = OV-KATE Cancer Cell Toxicity qHTS against the NCATS CANVASS Library (AID 1347345); note: potency is the fitted concentration of half-maximal effect
Method in brief: (§1)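 Step one: seed 1000 cells per well. Step two: incubate 4 h. Step three: add test compounds in 11 concentrations. Step four: culture 72 h, then add CellTiter-Glo and record luminescence after 15min.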

[2] = HPAF-II Cancer Cell Toxicity qHTS against the NCATS CANVASS Library (AID 1347346); note: nearly all actives have a fitted effect of over 55% in size; note: potency is the fitted concentration of half-maximal effect
Method in brief: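 Using 1000 HPAF-II cells per well, we titrated compounds over 11 concentrations for 72 h at 37 degrees C/5% CO2, with bortezomib as control. Cell survival was quantified by CellTiter-Glo luminescence.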

[3] = U-118MG Cancer Cell Toxicity qHTS against the NCATS CANVASS Library (AID 1347351)
Method in brief: as §1

[4] = HEK293 18hr Apoptosis Induction qHTS against the NCATS CANVASS Library (AID 1347357); note: potency is the fitted concentration of half-maximal effect
Method in brief: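 Cells seeded at 500/well in DMEM + 10% FBS. Compounds pinned, 11 concentrations. 18 h, 37 degrees C/5% CO2. Caspase-Glo 3/7 added, 15 min RT dark, luminescence read.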

[5] = HPAF-II 12hr Apoptosis Induction qHTS against the NCATS CANVASS Library (AID 1347358); note: potency is the fitted concentration of half-maximal effect
Method in brief: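 Twelve-hour compound exposure of HPAF-II cells in DMEM with 10% FBS, then luminescent Caspase-Glo 3/7 detection after 15 min at room temperature; doxorubicin control.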

[6] = HEK293 24hr Apoptosis Induction qHTS against the NCATS CANVASS Library (AID 1347359); note: potency is the fitted concentration of half-maximal effect
Method in brief: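 Caspase-3/7 activation measured as luminescence from the DEVD-based Caspase-Glo reagent, 15 min at room temperature, following 24-hour compound treatment of HEK293 cells.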

[7] = HEK293 12hr Apoptosis Induction qHTS against the NCATS CANVASS Library (AID 1347361); note: potency is the fitted concentration of half-maximal effect
Method in brief: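 Cells are seeded, dosed with an 11-point compound series and incubated 12 hours. Caspase-3/7 activity is detected by luminescent DEVD-substrate reagent after 15 minutes at room temperature.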

[8] = target: Luciferin 4-monooxygenase (Photinus pyralis) (UniProt P08659); experiment: Firefly luciferase counterscreen qHTS: Assay Interference Panel against the NCATS CANVASS Library (AID 1347363); note: potency is the fitted concentration of half-maximal effect
Sequence of Luciferin 4-monooxygenase (Photinus pyralis) (P08659 whole entry, looked up): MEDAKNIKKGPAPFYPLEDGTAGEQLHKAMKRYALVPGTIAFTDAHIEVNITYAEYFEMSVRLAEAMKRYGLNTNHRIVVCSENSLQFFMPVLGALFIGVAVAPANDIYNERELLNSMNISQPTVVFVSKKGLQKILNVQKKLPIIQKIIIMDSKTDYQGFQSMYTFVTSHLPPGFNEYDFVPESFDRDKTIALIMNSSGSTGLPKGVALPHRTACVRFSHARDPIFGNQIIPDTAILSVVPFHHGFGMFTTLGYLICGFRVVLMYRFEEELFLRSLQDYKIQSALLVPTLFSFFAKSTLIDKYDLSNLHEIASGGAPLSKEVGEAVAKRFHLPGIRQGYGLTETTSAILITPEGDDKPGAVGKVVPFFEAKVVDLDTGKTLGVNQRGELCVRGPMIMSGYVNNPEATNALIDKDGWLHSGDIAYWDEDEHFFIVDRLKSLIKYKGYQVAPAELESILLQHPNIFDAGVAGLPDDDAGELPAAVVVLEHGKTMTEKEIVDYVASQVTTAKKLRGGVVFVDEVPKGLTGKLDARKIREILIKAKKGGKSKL
Method in brief: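 Luminescence inhibition readout: compounds (11-point qHTS) sat 15 min at room temperature with substrate mix (0.013 mM luciferin and ATP), then firefly luciferase was added and signal read 5 min later.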

[9] = KB-3-1 Cancer Cell Toxicity qHTS against the NCATS CANVASS Library (AID 1347366); note: nearly all actives have a fitted effect of over 75% in size; note: potency is the fitted concentration of half-maximal effect
Method in brief: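 Luminescence from CellTiter-Glo (10 min, room temperature) measured KB-3-1 viability after 72 hr compound exposure at 37C. Cells were seeded at 500/well and tested in an 11-point series.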

[10] = MCF7 Cancer Cell Toxicity qHTS against the NCATS CANVASS Library (AID 1347369); note: potency is the fitted concentration of half-maximal effect
Method in brief: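 Cells seeded at 500/well, then compound pinned. Plates incubated 72 hr at 37C, 5% CO2. CellTiterGlo added; luminescence read.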

[11] = J3T Cancer Cell Toxicity qHTS against the NCATS CANVASS Library (AID 1347371); note: potency is the fitted concentration of half-maximal effect
Method in brief: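 ATP-based cytotoxicity in canine J3T cells: 72 hr exposure at 37C, 11-point titration, CellTiterGlo luminescent detection.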

[12] = target: Nuclear receptor subfamily 1 group I member 3 (Homo sapiens) (UniProt Q14994); experiment: qHTS for Constitutive Androstane Receptor (CAR) Antagonist screened against the NCATS CANVASS Library (AID 1347372); note: potency is the fitted concentration of half-maximal effect
Sequence of Nuclear receptor subfamily 1 group I member 3 (Homo sapiens) (Q14994 whole entry, looked up): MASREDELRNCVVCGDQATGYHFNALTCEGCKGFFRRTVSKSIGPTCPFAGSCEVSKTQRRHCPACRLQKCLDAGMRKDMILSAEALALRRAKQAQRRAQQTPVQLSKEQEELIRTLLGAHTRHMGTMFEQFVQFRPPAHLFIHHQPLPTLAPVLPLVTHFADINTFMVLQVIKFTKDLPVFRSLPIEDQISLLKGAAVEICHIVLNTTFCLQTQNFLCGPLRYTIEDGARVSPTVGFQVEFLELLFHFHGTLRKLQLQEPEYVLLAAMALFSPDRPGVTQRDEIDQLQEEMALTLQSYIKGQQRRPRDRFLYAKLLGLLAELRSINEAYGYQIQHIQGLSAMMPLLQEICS
Method in brief: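 Antagonist mode: compound added alongside 50 nM CITCO to HepG2-hCAR-CYP2B6 reporter cells, 24hr at 37C. Viability by CellTiter-Fluor fluorescence, then CAR-driven luciferase by ONE-Glo luminescence.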

[13] = target: Nuclear receptor subfamily 1 group I member 3 (Homo sapiens) (UniProt Q14994); experiment: qHTS for Constitutive Androstane Receptor (CAR) Agonist screened against the NCATS CANVASS Library (AID 1347373);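 note: every well also contained 1.5 µM PK11195 alongside the test compound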
Method in brief: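 In an 11-point concentration series, compounds were incubated 24hr with HepG2 cells carrying hCAR and a CYP2B6-2.2kb reporter, with PK11195 at 1.5uM final. A CellTiter-Fluor viability read preceded the ONE-Glo luminescence read.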

[14] = qHTS for Hypoxia signaling pathway (HIF-1) agonists against the NCATS CANVASS Library (AID 1347375)
Method in brief: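 An HRE-beta-lactamase ME-180 line is exposed for 17 h to an 11-point compound series, then read by CCF4-AM FRET. Cytotoxicity is measured in parallel in the same wells with CellTiter-Glo, and autofluorescence is checked separately.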

[15] = 10-beta competent E. coli microbial cell viability qHTS against the NCATS CANVASS Library (AID 1347376); note: series mostly up to about 46 µM
Method in brief: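 Overnight 37C exposure of 10-beta E. coli (0.2 OD) to an 11-point concentration series; ATP-based luminescence after 20 min room-temperature reagent incubation; daunomycin as control.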

[16] = qHTS for H2AX Agonists against the NCATS CANVASS Library (AID 1347378);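 note: phospho-H2AX S139 level in CHO-K1 lysates by TR-FRET emission ratio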; note: potency is the fitted concentration of half-maximal effect
Method in brief: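 CHO-K1, 1000 cells/well, o/n 37C; cpd several conc, 3 hr 37C, 0.76% DMSO; lyse 30 min RT; cryptate anti-pH2AX(S139) + d2 anti-H2AX, 24 hr RT; HTRF 665/620.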

[17] = Inflammasome Signaling qHTS Counterscreen: IL-1-beta AlphaLISA counterscreen against the NCATS CANVASS Library (AID 1347381);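 note: cell-free check with purified IL-1β in medium and no THP-1 cells; series mostly up to about 57 µM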
Method in brief: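 Here, no cellular stimulation occurs; compounds in an 11-point series meet 4 pg purified IL-1-beta directly. Bead-based AlphaLISA detection follows (1 h acceptor/antibody, then 30 min donor, dark, room temperature), with excitation at 680 nm.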

[18] = Cytotoxicity qHTS for assessment of Hepg2 cells membrane integrity screened against the NCATS CANVASS Library (AID 1347387)
Method in brief: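 Membrane damage in HepG2 monolayers was estimated from released LDH, measured with CytoTox-ONE (ex 560/em 590 nm), after 5 hr treatment across 0.59 nM - 46 uM final.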

[19] = qHTS for inhibitors of Wild type Zika virus screened against the NCATS CANVASS Library (AID 1347396);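 note: ATP luminescence of surviving cells so rescue from viral cell killing; series mostly up to about 46 µM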
Method in brief: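 Using ATP-based luminescence (CellTiter Glo), this screen scores rescue of Vero 766 cells from wild-type Zika killing at 72 h post-infection. Compounds are tested in a concentration series.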

[20] = Viability qHTS for inhibitors of the SERCaMP assay screened against the NCATS CANVASS Library (AID 1347400); note: nearly all actives have a fitted effect of over 70% in size; note: potency is the fitted concentration of half-maximal effect
Method in brief: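 Measures loss of viability in SERCaMP reporter SH-SY5Y cells treated for 48 h with compounds; luminescent ATP detection by CellTiter-Glo.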

Measured: Potency

O=c1cc(-c2ccc(O)c(O[C@@H]3O[C@H](CO)[C@@H](O)[C@H](O)[C@H]3O)c2)oc2cc(O[C@@H]3O[C@H](CO)[C@@H](O)[C@H](O)[C@H]3O)cc(O)c12
inactive: all assays above

O=Cc1ccc2n1C[C@@]1(C[C@H](O)[C@H](O)CO1)OC2
inactive: all assays above

COc1c(O)cc2oc(-c3ccccc3)cc(=O)c2c1O
active: [8] 0.544 µM
not listed: [9] | [13] | [19]
inactive: all other assays above

C=C(C)CC[C@H](Cc1c(O)cc(O)c2c1O[C@H](c1ccc(O)cc1O)CC2=O)C(=C)C
inactive: all assays above

CN1C(=O)[C@]23SS[C@@]1(C)C(=O)N2[C@H]1Nc2ccccc2[C@]1(c1c[nH]c2ccccc12)[C@@H]3O
active: [1] 1.06 µM | [2] 0.841 µM | [4] 8.33 µM | [5] 0.59 µM | [6] 5.26 µM | [7] 5.26 µM | [9] 2.96 µM | [10] 3.7 µM | [11] 1.66 µM | [12] 10.5 µM | [16] 21.7 µM | [20] 2.4 µM
inactive: [8] | [13] | [14] | [15] | [17] | [18]

C=C[C@@]1(C)CC[C@@H]([C@H](C)C(=O)/C=C/C(C)C)O1
inactive: all assays above
